Measurements: PubChem BioAssay (Tox21)
Records with an inconclusive call do not appear. Activity calls are given as the source filed them. Unless noted, calls come from the whole dose curve; as a rule, active = well fitted curve in the direction sought with a large enough effect in the repeat runs; inconclusive = weak or mixed curves; inactive = no such curve, though single readings can be large; an effect the other way counts as inactive or inconclusive.

Experiments:
[1] = qHTS assay to identify small molecule agonists of the hypoxia (HIF-1) signaling pathway - cell viability counter screen (AID 1224844; calls by dose curve; note: nearly all actives have a fitted effect of over 50% in size)
Method in brief: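 HRE-bla ME-180 cells, 2,000/well in 0.5% dialyzed FBS medium, treated 17 h at 37C with compounds. Viability read in the same wells as the bla reporter, by CellTiter-Glo luminescence after 30 min at room temperature.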

[2] = qHTS assay to identify small molecule agonists of H2AX (AID 1224845; active = well fitted activation curve with a large enough effect in the signal ratio in the repeat runs, not every such curve was filed as active; the % refers to the signal ratio)
Method in brief: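 Wild-type CHO-K1 cells, plated overnight, exposed 3hr at 37C to 15 concentrations (0.76% DMSO final). Lysed, then HTRF anti-pH2AX (S139) cryptate and anti-H2AX-d2 antibodies, 24 hr room temperature; 665/620 nm emission read.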

[3] = qHTS assay to identify small molecule agonists of the hypoxia (HIF-1) signaling pathway (AID 1224846; active = well fitted activation curve with a large enough effect in the signal ratio in the repeat runs, not every such curve was filed as active; the % refers to the signal ratio)
Method in brief: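 HRE-bla ME-180 beta-lactamase reporter cells in medium with 0.5% dialyzed FBS, pre-incubated 5 h then exposed to compounds 17 h at 37C, 5% CO2; reporter induction read with CCF4-AM FRET substrate.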

[4] = qHTS assay to identify small molecule agonists of H2AX - cell viability counter screen (AID 1224847; calls by dose curve; note: top concentration of the series differs between compounds; nearly all actives have a fitted effect of over 30% in size)
Method in brief: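 Read-out: CellTiter-Glo luminescence, 30 min RT. Cells: wild-type CHO-K1, 1000/well, 10% FBS, plated overnight at 37C. Treatment: 15 concentrations, 3 hr, 37C, 0.76% DMSO.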

[5] = qHTS RealTime-Glo MT Cell Viability Assay in HepG2 cells - 24 hour (AID 1224867); note: nearly all actives have a fitted effect of over 50% in size
Method in brief: (§1)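 HepG2 cells (600/well) were dispensed with RealTime-Glo reagents, incubated 5 h at 37 °C, then treated with compounds in DMSO for up to 40 h. Nonlytic NanoLuc luminescence reflecting viable cells was read at each stated time point.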

[6] = qHTS RealTime-Glo MT Cell Viability Assay in HEK293 cells - 32 hour (AID 1224868); note: top concentration of the series differs between compounds; nearly all actives have a fitted effect of over 50% in size
Method in brief: (§2)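 HEK293 cells seeded with NanoLuc/prosubstrate reagent, rested 5 h at 37 C, then dosed and kept at 37 C up to 40 h. Nonlytic real-time luminescence from viable cells read at 0, 8, 16, 24, 32 and 40 h.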

[7] = A CellTox Green Cytotoxicity Assay to monitor cytotoxicity in HEK293 cells - 0 hour (AID 1224869); note: nearly all actives have a fitted effect of over 50% in size
Method in brief: (§3)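 HEK293 cells, 600/well, were preincubated 5 hours and then exposed to compounds at 37 C for up to 40 hours. A cell-impermeant cyanine dye staining dead-cell DNA was read by fluorescence at 0, 8, 16, 24, 32 and 40 h time points.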

[8] = qHTS RealTime-Glo MT Cell Viability Assay in HepG2 cells - 40 hour (AID 1224870); note: nearly all actives have a fitted effect of over 50% in size
Method in brief: (§4)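 HepG2 cells (600/well) mixed with RealTime-Glo MT reagent, settled 5 h at 37 C/5% CO2 before compound addition. Nonlytic NanoLuc luminescence from viable-cell prosubstrate reduction read repeatedly during 40 h treatment at 37 C.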

[9] = A CellTox Green Cytotoxicity Assay to monitor cytotoxicity in HEK293 cells - 40 hour (AID 1224871); note: nearly all actives have a fitted effect of over 45% in size
Method in brief: as §3

[10] = qHTS RealTime-Glo MT Cell Viability Assay in HEK293 cells - 16 hour (AID 1224872)
Method in brief: as §2

[11] = qHTS RealTime-Glo MT Cell Viability Assay in HepG2 cells - 8 hour (AID 1224873); note: nearly all actives have a fitted effect of over 55% in size
Method in brief: as §4

[12] = qHTS RealTime-Glo MT Cell Viability Assay in HEK293 cells - 40 hour (AID 1224874); settings: RealTime-Glo luminescence; max response: active compounds read low; note: nearly all actives have a fitted effect of over 50% in size
Method in brief: (§5)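 600 cells/well were plated with the nonlytic NanoLuc/prosubstrate reagent, pre-incubated 5 h, then given 23 nL of compound in DMSO. Incubation at 37 C for 40 h, with luminescence from viable-cell-reduced substrate read repeatedly from 0 h.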

[13] = A CellTox Green Cytotoxicity Assay to monitor cytotoxicity in HEK293 cells - 24 hour (AID 1224875); note: nearly all actives have a fitted effect of over 45% in size
Method in brief: as §3

[14] = A CellTox Green Cytotoxicity Assay to monitor cytotoxicity in HepG2 cells - 16 hour (AID 1224876); note: nearly all actives have a fitted effect of over 45% in size
Method in brief: (§6)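 HepG2 cells, 600/well, preincubated 5 h with CellTox Green dye, then exposed to Tox21 compounds in DMSO at 37 C for up to 40 h. Dead-cell DNA fluorescence read at the indicated time point.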

[15] = qHTS RealTime-Glo MT Cell Viability Assay in HepG2 cells - 32 hour (AID 1224877); note: nearly all actives have a fitted effect of over 55% in size
Method in brief: as §1

[16] = A CellTox Green Cytotoxicity Assay to monitor cytotoxicity in HepG2 cells - 24 hour (AID 1224878); note: nearly all actives have a fitted effect of over 45% in size
Method in brief: as §6

[17] = A CellTox Green Cytotoxicity Assay to monitor cytotoxicity in HepG2 cells - 40 hour (AID 1224879); note: nearly all actives have a fitted effect of over 40% in size
Method in brief: as §6

[18] = qHTS RealTime-Glo MT Cell Viability Assay in HEK293 cells - 0 hour (AID 1224880)
Method in brief: as §5

[19] = qHTS assay to identify small molecule agonists of the estrogen related receptor (ERR) signaling pathway from Tox21 library (AID 1224849; calls by dose curve; note: nearly all actives have a fitted effect of over 15% in size); settings: ERR reporter cell line, ONE-Glo luciferase, 18 h; at 92.4 µM (top of the series) unless noted
Method in brief: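 ERR reporter cells (NTP line) pre-incubated 6 hours at 37 C, then exposed to compounds for 18 hours at 37 C. ONE-Glo luciferase luminescence was read after 30 minutes at room temperature.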

[20] = qHTS assay to identify small molecule antagonists of the estrogen related receptor (ERR) signaling pathway from Tox21 library (AID 1224848); note: nearly all actives have a fitted effect of over 50% in size
Method in brief: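 ERR reporter cell line (from NTP) seeded 2,000 cells/well, rested 6 h at 37 C/5% CO2, then pin-dosed with compounds in DMSO. After 18 h at 37 C, ONE-Glo added; luminescence read after 30 min at room temperature.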
% is set by controls: 0 for no effect and ±100 for the full control effect.

CN/C(=N\[N+](=O)[O-])NCc1cnc(Cl)s1
inactive: Potency [1] | Potency [2] | Potency [3] | Potency [4] | Potency [5] | Potency [6] | Potency [7] | Potency [8] | Potency [9] | Potency [10] | Potency [11] | max response [12] -7.42% | Potency [13] | Potency [14] | Potency [15] | Potency [16] | Potency [17] | Potency [18]

CSC(C)(C)/C=N/O
inactive: Potency [1] | Potency [2] | Potency [3] | Potency [4] | Potency [5] | Potency [6] | Potency [7] | Potency [8] | Potency [9] | Potency [10] | Potency [11] | max response [12] 2.63% | Potency [13] | Potency [14] | Potency [15] | Potency [16] | Potency [17] | Potency [18]

CNC(=O)O/N=C(\C)C(C)S(C)(=O)=O (configuration not stated)
inactive: Potency [1] | Potency [2] | Potency [3] | Potency [4] | activity change, positive = activation [19] 7.13% [at 872 µM] | Potency [5] | Potency [6] | Potency [7] | Potency [9] | Potency [11] | max response [12] 1.59% | Potency [13] | Potency [14] | Potency [15] | Potency [18]

CCCCCON=O
inactive: Potency [1] | Potency [2] | Potency [3] | Potency [4] | Potency [20] | activity change, positive = activation [19] -5.1% | Potency [5] | Potency [6] | Potency [7] | Potency [8] | Potency [9] | Potency [10] | Potency [11] | max response [12] 1.89% | Potency [13] | Potency [14] | Potency [15] | Potency [17] | Potency [18]

Cc1ccn2nc(S(=O)(=O)Nc3c(F)cccc3F)nc2n1
inactive: Potency [1] | Potency [2] | Potency [3] | Potency [4] | Potency [20] | activity change, positive = activation [19] 1.87% | Potency [5] | Potency [6] | Potency [7] | Potency [9] | Potency [10] | Potency [11] | Potency [13] | Potency [14] | Potency [15] | Potency [16] | Potency [17] | Potency [18]

CCCCn1cc[n+](C)c1 (tested in a mixture with another compound)
inactive: Potency [1] | Potency [2] | Potency [3] | Potency [4] | Potency [5] | Potency [6] | Potency [7] | Potency [8] | Potency [9] | Potency [10] | Potency [11] | max response [12] 0.0469% | Potency [13] | Potency [14] | Potency [15] | Potency [17] | Potency [18]

C#CC1(O)CCCCC1
inactive: Potency [1] | Potency [2] | Potency [3] | Potency [4] | Potency [20] | activity change, positive = activation [19] 1.06% | Potency [5] | Potency [6] | Potency [7] | Potency [8] | Potency [9] | Potency [10] | Potency [11] | max response [12] 19.4% | Potency [13] | Potency [15] | Potency [18]
